Screening data as filed in PubChem BioAssay.
Compounds with a hit are over-represented: about 3.9% of the library has one in this group of screens.
Mtb FBA inh: inhibitors of M. tuberculosis fructose-bisphosphate aldolase | P9WQA3 | purified M. tuberculosis FBA, fluorescence read-out | inhibition, % at 1 µM | hit rate 2.3% among 360,000 | AID 588726
Target sequence (P9WQA3 whole entry, looked up): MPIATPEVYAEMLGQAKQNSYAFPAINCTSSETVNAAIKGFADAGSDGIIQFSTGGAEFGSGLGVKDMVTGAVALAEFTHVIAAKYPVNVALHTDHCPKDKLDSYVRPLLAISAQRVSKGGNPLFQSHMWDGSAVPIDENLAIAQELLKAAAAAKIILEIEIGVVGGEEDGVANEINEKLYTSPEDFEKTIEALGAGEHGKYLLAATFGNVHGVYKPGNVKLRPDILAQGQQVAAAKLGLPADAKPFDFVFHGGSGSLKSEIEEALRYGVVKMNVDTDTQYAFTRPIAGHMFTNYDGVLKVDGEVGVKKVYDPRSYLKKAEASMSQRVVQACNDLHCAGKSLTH
GDH-TPI counter-1: counter-screen for M. tuberculosis FBA inhibitors: GDH-TPI coupled enzymes | GDH-TPI coupled enzyme counterscreen, NADH absorbance | inhibition, % at 4.8 µM | hit rate 1.2% among 360,000 | AID 588335; in the data active = inhibition above about 30%
BH1578 lux ind: quorum light induction in luxS cqsA deficient V. cholerae; V. cholerae BH1578 lux reporter, luminescence, 6 h; activation, % at 18.7 µM; hit rate 0.16% among 350,000; in the data active = activation mostly above about 9.7%, no sharp cut-off
CCHFV vOTU inh: CCHFV vOTU protease inhibition. Pep-AMC fluorescence. inhibition, % at 11.5 µM. hit rate 0.55% among 370,000. AID 651958; in the data active = inhibition above about 30%
Mtb FBA confirm: Mtb FBA inhibition, confirmed; hit rate 78% among 5,600; AID 651616; purified M. tuberculosis FBA, fluorescence read-out; shares compounds with Mtb FBA inh; inhibition, % at 1 µM
GDH-TPI counter-2: counter-screen for M. tuberculosis FBA inhibitors: GDH-TPI coupled enzyme inhibition | shares compounds with Mtb FBA inh | GDH-TPI coupled enzyme counterscreen, fluorescence | inhibition, % at 1 µM | hit rate 81% among 5,600 | AID 652141; in the data active = inhibition above about 10%
A number is an active result; – = inactive; · = not tested or not shown; + = active, no number. Cut-off read from the data, not from the text of the source, unless noted: active = inhibition above about 27%; inactive = the rest.

SMILES | Mtb FBA inh | GDH-TPI counter-1 | BH1578 lux ind | CCHFV vOTU inh | Mtb FBA confirm | GDH-TPI counter-2
Cc1ccc(-c2cn3c(=O)cc(C)[nH]c3n2)cc1 | 53 | – | – | – | 55 | 75
Cc1cc2oc(=O)cc(COC(=O)c3n[nH]c4ccccc34)c2cc1C | – | – | – | – | · | ·
CNC(=O)c1c(NC(=O)c2ccc3ncsc3c2)sc(C)c1C | – | – | – | – | · | ·
COCCOC(=O)C1=C(C)NC2=C(C(=O)CC(C)(C)C2)C1c1cccnc1 (stereo not drawn) | 39 | – | – | – | + | +
CC(C)CCOCC(=O)Oc1ccccc1C(=O)O | 33.5 | – | – | – | – | –
COc1ccccc1-c1cc(C(=O)O)c2c(=O)n(C)c(=O)n(Cc3ccccc3)c2n1 | 38 | – | – | – | – | –
Nc1ncc2c(n1)-c1ccccc1CC2 | 63.6 | – | – | – | – | –
Fc1cccc2sc(Nc3nc4ccccc4s3)nc12 | 32 | – | – | – | 193 | 134
COc1ccccc1-n1c(C)c(C(=O)O)c2cc(OC)c3ccccc3c21 | 27 | – | – | – | 87 | 82
CC(C)N1CCC(N2CCN(Cc3cc(F)ccc3-n3cccn3)CC2CCO)CC1 (stereo not drawn) | – | – | – | – | · | ·
COc1cc(NC(=O)CN2CCN(S(=O)(=O)c3ccc(C(C)C)cc3)CC2)cc(OC)c1 | – | – | – | – | · | ·
CCCN(C(=O)c1cc(S(=O)(=O)N(C)c2ccc(OCC)cc2)ccc1C)C1CCS(=O)(=O)C1 (stereo not drawn) | – | – | – | – | · | ·
Cc1ccccc1-n1ncc2c([N+](=O)[O-])cc([N+](=O)[O-])cc21 | – | – | – | – | · | ·
C/C(=N/NC(=O)c1sc(NS(=O)(=O)c2ccc(C)cc2)nc1C)c1sc(N)nc1C | 66 | – | – | – | 172 | 140
CCOC(=O)c1sc2cccc(Cl)c2c1N | – | – | – | – | · | ·
COc1ccc2c(CC(=O)N[C@@H](Cc3ccccc3)C(=O)O)cc(=O)oc2c1 | 101 | – | – | – | 100 | 86
CCN(CC)C(=O)Cc1c(O)c2ccccc2[nH]c1=O | 29 | – | – | – | 98 | 70
Brc1ccc2c(c1)-c1ccccc1C1=NCCN12 | – | – | – | – | · | ·
CN1c2ccsc2C(O)=C(C(=S)Nc2ccccc2)S1(=O)=O | – | – | – | – | · | ·
COC(=O)c1cc(NC(=O)c2ccccc2)c(=O)oc1C/C=N\OCc1ccc(Cl)cc1Cl | – | – | – | – | · | ·
COc1cccc2oc3ccc(C#Cc4ccccn4)cc3c(=O)c12 | 86 | – | – | – | 99 | 83
Cc1cccn2c(=O)c(C=Nc3ccc(Cl)cc3)c(NCCO)nc12 | 31 | – | – | – | 66 | 45
c1ccc(NN=C2c3ccccc3-c3ccccc32)cc1 | – | – | – | – | · | ·
COCCn1c(=NC(=O)/C=C/c2ccccc2Cl)sc2cc(NC(C)=O)ccc21 | – | – | – | – | · | ·
Cc1c(C)c2ccc(OCC(=O)NC(Cc3ccc(Cl)cc3)C(=O)O)cc2oc1=O (stereo not drawn) | 96 | – | – | – | 116 | 79
SMILES | Mtb FBA inh | GDH-TPI counter-1 | BH1578 lux ind | CCHFV vOTU inh | Mtb FBA confirm | GDH-TPI counter-2
CS(=O)(=O)N(Cc1ccc(Cl)cc1)c1ccc(C(=O)NCC2CCCO2)cc1 (stereo not drawn) | – | – | – | – | · | ·
CC(C)Cc1nc(NCCN2CCOCC2)c(C#N)c2c1COC(C)(C)C2 | – | – | – | – | · | ·
Oc1ccc(Cl)cc1CNc1cnc2ccccc2c1 | 34 | – | – | – | + | 170
COc1cccc(-c2cc3nc(-c4ccccc4)cc(N4CCCC(O)C4)n3n2)c1 (stereo not drawn) | 102 | – | – | – | 199 | 141
CN(C)C1=NCC(CSC(=N)N)S1 (stereo not drawn) | 68 | – | – | – | 200 | 175
CC[C@@H](C)[C@H](NC(=O)Cc1c(C)c2c(cc(C)c3c(C)coc32)oc1=O)C(=O)O | 64 | – | – | – | 112 | 94
Cc1cn([C@H]2C[C@H](O)[C@@H](CNCc3ccc(C#CCCO)cc3)O2)c(=O)[nH]c1=O | – | – | – | – | · | ·
CN1C(=O)N(C)C(c2cccc([N+](=O)[O-])c2)C2=C1CCCC2=O (stereo not drawn) | – | – | – | – | · | ·
c1ccc(-c2nc3ccccc3o2)nc1 | 29 | – | – | – | – | –
Cc1ccccc1-n1c(SCC(=O)NCC2CCCO2)nc2c([nH]c3ccccc32)c1=O (stereo not drawn) | – | – | – | – | · | ·
COc1ccc2[nH]c(=O)c(-c3nnn(-c4ccc(F)cc4)n3)cc2c1 | – | – | – | – | · | ·
Cc1cccn2c(NCc3ccc4c(c3)OCO4)c(-c3ccc(O)cc3)nc12 | 53 | – | – | – | 182 | 112
COC(=O)[C@@]1(Cc2ccc(F)cc2)[C@H]2c3cc(C(=O)N4CCCC4)n(CCc4ccc(OC)c(Br)c4)c3C[C@H]2CN1C(=O)c1ccccc1 | · | · | · | – | · | ·
CNC(=S)N/N=C/c1ccc(N(C)C)cc1 | 42 | 40 | – | – | + | +
COc1cc(/C=N\NC(=O)CNC(=O)C2COc3ccccc3O2)ccc1O (stereo not drawn) | – | – | – | – | · | ·
CCc1ccc[n+](-c2[nH]c(=O)sc2/C=N/N=C(\[O-])c2ccncc2)c1 | – | – | – | – | · | ·
C/C(CC(=O)NCCCN1CCOCC1)=N\NC(=O)COc1cccc2ccccc12 | – | – | – | – | · | ·
CC(C)C(=O)Nc1ccc(C(=O)NNC(=O)NC2CCCCC2)cc1 | – | – | – | – | · | ·
c1ccc2nc(-c3nc4ccccc4o3)ccc2c1 | 69 | – | – | – | 118 | 104
Cc1cccc(NC(=O)Cn2c(O)c(N=NC(N)=S)c3ccccc32)c1 | 35 | – | – | – | 187 | 146
O=C(CSc1nc2c([nH]c3ccccc32)c(=O)n1-c1ccccc1F)NCC1CCCO1 (stereo not drawn) | 36 | – | – | – | 89 | 53
COCCNC(=O)C(C#N)c1nc2ccccc2nc1N1CCCCCC1 (stereo not drawn) | 37 | – | – | – | – | –
CC(=O)OCC1OC(Sc2cccc3cccnc23)C(OC(C)=O)C(OC(C)=O)C1OC(C)=O (stereo not drawn) | 36 | – | – | – | + | 159
COc1ccccc1NC(=O)c1ccccc1SCC(=O)N1CCCC1 | – | – | – | – | · | ·
CCc1cc(=O)oc2cc(OC(C)C(=O)NCC(O)c3ccccc3)c(Cl)cc12 (stereo not drawn) | – | – | – | – | · | ·
SMILES | Mtb FBA inh | GDH-TPI counter-1 | BH1578 lux ind | CCHFV vOTU inh | Mtb FBA confirm | GDH-TPI counter-2
N#C/C(=C\c1ccc(O)cc1)C(=O)N1CCCC1 | – | – | – | – | · | ·
C=C(CC[C@@H](O)C(C)(C)O)[C@H]1CC[C@]2(C)[C@@H]1CCC1[C@@]3(C)CC[C@H](O)C(C)(C)C3CC[C@]12C (stereo partly drawn) | – | – | – | – | · | ·
O=[N+]([O-])c1cc(C(F)(F)F)c(Cl)cc1N1CCN(CCO)CC1 | – | – | – | – | · | ·
O=C(CCNC(=O)c1ccc(Br)cc1)Nc1ccccc1N1CCCCC1 | – | – | – | – | · | ·
CCn1c(-c2ccc(N)cc2)nc2ccccc21 | 83 | – | – | – | 102 | 78
O=c1[nH]c2cc3c(cc2cc1CN(Cc1cccs1)Cc1nnnn1Cc1ccco1)OCCO3 | 35 | – | – | – | 84 | 78
CCOC(=O)N1CCC(NC(=O)c2cc3cc4cc(OC)ccc4nc3o2)CC1 | 86.1 | – | – | – | – | –
COc1ccc([N+](=O)[O-])cc1NC(=O)CCC(=O)c1cccs1 | – | – | – | – | · | ·
COc1cc(CC(=O)N2C[C@H]3C[C@@H](C2)c2cccc(=O)n2C3)cc(OC)c1OC | – | – | – | – | · | ·
